# According to the supplement of paper PMC10037445:
# ± gives the standard deviation of the averaged measurements. Over roughly 2,900 compounds, “NF-kB SEAP reporter activity, fold change vs agonist alone” has its median near 0.99; the highest 2% begin near 2.6. Shown is part of a subset that was picked to be rich in the highest values.
# Key:
# RAW-Dual [1] = assay: NF-kB SEAP reporter activity, fold change vs agonist alone; cytotoxicity flag (confluency mask): cytotoxic (confluency <70% of control); higher = enhanced NF-kB activity
# Summary of the method: (§1)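 After 50 nL of library stock was delivered by pin tool to RAW-Dual macrophages (50,000 cells/well, DMEM, 384-well plates), a PRR agonist was added 1 h later and the plates were kept at 37 °C, 5% CO2. Twenty hours later, IRF was read from supernatant by QuantiLuc luminescence and NF-κB by QuantiBlue absorbance at 620 nm. Reporter activity is stated as fold change over agonist-alone wells. Wells with IncuCyte confluency under 70% of agonist controls in both mask sets were counted as cytotoxic.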
# RAW-Dual [2] = assay: NF-kB SEAP reporter activity, fold change vs agonist alone; higher = enhanced NF-kB activity
# Summary of the method: as §1
# RAW-Dual [3] = assay: NF-kB SEAP reporter activity, fold change vs agonist alone; cytotoxicity flag (confluency mask): not cytotoxic; higher = enhanced NF-kB activity
# Summary of the method: as §1
# [4] = agonist: ODN 1826 (TLR9) 0.5 ug/mL
# [5] = agonist: Pam2CSK4 (TLR2/6) 0.1 ug/mL
# [6] = agonist: Pam3CSK4 (TLR2/1) 0.1 ug/mL
# [7] = library stock concentration (final ~1000-fold dilution): 10 mM, cytotoxicity flag (confluency mask): cytotoxic (confluency <70% of control), agonist: Imiquimod (TLR7) […]
# [8] = library stock concentration (final ~1000-fold dilution): 10 mM, cytotoxicity flag (confluency mask): cytotoxic (confluency <70% of control), agonist: MPLA (TLR4) […]
# [9] = library stock concentration (final ~1000-fold dilution): 10 mM, cytotoxicity flag (confluency mask): not cytotoxic, agonist: Imiquimod (TLR7) […]
# [10] = library stock concentration (final ~1000-fold dilution): 10 mM, cytotoxicity flag (confluency mask): not cytotoxic, agonist: MPLA (TLR4) […]
smiles,measurement,setting,value
CCS(=O)(=O)N1CCN(c2ccc(Nc3ncc(C(N)=O)c(NC4CC4)n3)cc2)CC1.Cl (library stock concentration (final ~1000-fold dilution): 10 mM),NF-kB SEAP reporter activity,RAW-Dual [1]; agonist: LPS (TLR4) 0.1 ug/mL,0.273
same,NF-kB SEAP reporter activity,RAW-Dual [1]; [4],0.218
same,NF-kB SEAP reporter activity,RAW-Dual [1]; [5],0.0746
same,NF-kB SEAP reporter activity,RAW-Dual [1]; [6],0.121
CCS(=O)(=O)N1CCN(c2ccc(Nc3ncc(C(N)=O)c(NC4CC4)n3)cc2)CC1.Cl,NF-kB SEAP reporter activity,RAW-Dual [2]; [7],0.23
same,NF-kB SEAP reporter activity,RAW-Dual [2]; [8],0.398
CCOc1ccc(Cc2cc(C3OC(CO)C(O)C(O)C3O)ccc2Cl)cc1 (stereo not drawn),NF-kB SEAP reporter activity,RAW-Dual [2]; [9],1.04
same,NF-kB SEAP reporter activity,RAW-Dual [2]; [10],1.03
CCOc1ccc(Cc2cc(C3OC(CO)C(O)C(O)C3O)ccc2Cl)cc1 (stereo not drawn) (library stock concentration (final ~1000-fold dilution): 10 mM),NF-kB SEAP reporter activity,RAW-Dual [3]; agonist: LPS (TLR4) 0.1 ug/mL,1.04
same,NF-kB SEAP reporter activity,RAW-Dual [3]; [4],1.2
same,NF-kB SEAP reporter activity,RAW-Dual [3]; [5],1.01
same,NF-kB SEAP reporter activity,RAW-Dual [3]; [6],1.1
CCC1=CC2CN(C1)Cc1c([nH]c3ccccc13)C(C(=O)OC)(c1cc3c(cc1OC)N(C)C1C(O)(C(=O)OC)C(OC(C)=O)C4(CC)C=CCN5CCC31C54)C2 (stereo not drawn),NF-kB SEAP reporter activity,RAW-Dual [2]; [7],2.47
same,NF-kB SEAP reporter activity,RAW-Dual [2]; [8],2.6
CCC1(O)CC2CN(CCc3c([nH]c4ccccc34)C(C(=O)OC)(c3cc4c(cc3OC)N(C=O)C3C(O)(C(=O)OC)C(OC(C)=O)C5(CC)C=CCN6CCC43C65)C2)C1.O=S(=O)(O)O (stereo not drawn) (library stock concentration (final ~1000-fold dilution): 10 mM),NF-kB SEAP reporter activity,RAW-Dual [3]; agonist: LPS (TLR4) 0.1 ug/mL,5.34
same,NF-kB SEAP reporter activity,RAW-Dual [3]; [4],3.28
same,NF-kB SEAP reporter activity,RAW-Dual [3]; [5],1.99
same,NF-kB SEAP reporter activity,RAW-Dual [3]; [6],2.22
CCC1(O)CC2CN(CCc3c([nH]c4ccccc34)C(C(=O)OC)(c3cc4c(cc3OC)N(C=O)C3C(O)(C(=O)OC)C(OC(C)=O)C5(CC)C=CCN6CCC43C65)C2)C1.O=S(=O)(O)O (stereo not drawn),NF-kB SEAP reporter activity,RAW-Dual [2]; [9],2.54
same,NF-kB SEAP reporter activity,RAW-Dual [2]; [10],2.37
CCC1(O)CC2CN(CCc3c([nH]c4ccccc34)C(C(=O)OC)(c3cc4c(cc3OC)N(C)C3C(O)(C(=O)OC)C(OC(C)=O)C5(CC)C=CCN6CCC43C65)C2)C1.O=S(=O)(O)O (stereo not drawn) (library stock concentration (final ~1000-fold dilution): 10 mM),NF-kB SEAP reporter activity,RAW-Dual [1]; agonist: LPS (TLR4) 0.1 ug/mL,5.91
same,NF-kB SEAP reporter activity,RAW-Dual [1]; [4],2.96
same,NF-kB SEAP reporter activity,RAW-Dual [1]; [5],1.48
same,NF-kB SEAP reporter activity,RAW-Dual [1]; [6],1.94
CCC1(O)CC2CN(CCc3c([nH]c4ccccc34)C(C(=O)OC)(c3cc4c(cc3OC)N(C)C3C(O)(C(=O)OC)C(OC(C)=O)C5(CC)C=CCN6CCC43C65)C2)C1.O=S(=O)(O)O (stereo not drawn),NF-kB SEAP reporter activity,RAW-Dual [2]; [7],2.51
same,NF-kB SEAP reporter activity,RAW-Dual [2]; [8],2.53
CCC1=CC2CN(C1)Cc1c([nH]c3ccccc13)C(C(=O)OC)(c1cc3c(cc1OC)N(C)C1C(O)(C(=O)OC)C(OC(C)=O)C4(CC)C=CCN5CCC31C54)C2 (stereo not drawn) (library stock concentration (final ~1000-fold dilution): 10 mM),NF-kB SEAP reporter activity,RAW-Dual [1]; agonist: LPS (TLR4) 0.1 ug/mL,5.34
same,NF-kB SEAP reporter activity,RAW-Dual [1]; [4],0.35
same,NF-kB SEAP reporter activity,RAW-Dual [1]; [5],1.78
same,NF-kB SEAP reporter activity,RAW-Dual [1]; [6],1.95
C=CC(=O)Nc1cc(Nc2nccc(-c3cn(C)c4ccccc34)n2)c(OC)cc1N(C)CCN(C)C.CS(=O)(=O)O (library stock concentration (final ~1000-fold dilution): 10 mM),NF-kB SEAP reporter activity,RAW-Dual [1]; agonist: LPS (TLR4) 0.1 ug/mL,2.39
same,NF-kB SEAP reporter activity,RAW-Dual [1]; [4],0.214
same,NF-kB SEAP reporter activity,RAW-Dual [1]; [5],1.28
same,NF-kB SEAP reporter activity,RAW-Dual [1]; [6],0.898
C=CC(=O)Nc1cc(Nc2nccc(-c3cn(C)c4ccccc34)n2)c(OC)cc1N(C)CCN(C)C.CS(=O)(=O)O,NF-kB SEAP reporter activity,RAW-Dual [2]; [8],1.91
O=[N+]([O-])c1ccc(Nc2ccccc2-c2ccccc2)c2nonc12,NF-kB SEAP reporter activity,RAW-Dual [2]; [9],0.973
same,NF-kB SEAP reporter activity,RAW-Dual [2]; [10],1.33
O=[N+]([O-])c1ccc(Nc2ccccc2-c2ccccc2)c2nonc12 (library stock concentration (final ~1000-fold dilution): 10 mM),NF-kB SEAP reporter activity,RAW-Dual [3]; agonist: LPS (TLR4) 0.1 ug/mL,2.02
same,NF-kB SEAP reporter activity,RAW-Dual [3]; [4],1.02
same,NF-kB SEAP reporter activity,RAW-Dual [3]; [5],0.555
same,NF-kB SEAP reporter activity,RAW-Dual [3]; [6],0.754
CC(C)(C)C(=O)N1N=CCC1c1ccccc1 (stereo not drawn) (library stock concentration (final ~1000-fold dilution): 10 mM),NF-kB SEAP reporter activity,RAW-Dual [3]; agonist: LPS (TLR4) 0.1 ug/mL,1.02 ± 0.095
same,NF-kB SEAP reporter activity,RAW-Dual [3]; [4],0.9171 ± 0.0045
same,NF-kB SEAP reporter activity,RAW-Dual [3]; [5],0.983 ± 0.09
same,NF-kB SEAP reporter activity,RAW-Dual [3]; [6],1.3 ± 0.015
CC(C)(C)C(=O)N1N=CCC1c1ccccc1 (stereo not drawn),NF-kB SEAP reporter activity,RAW-Dual [2]; [9],0.871 ± 0.094
same,NF-kB SEAP reporter activity,RAW-Dual [2]; [10],1.025 ± 0.0035
O=C(C=Cn1cnc(-c2cc(C(F)(F)F)cc(C(F)(F)F)c2)n1)NNc1cnccn1,NF-kB SEAP reporter activity,RAW-Dual [2]; [9],1.41
same,NF-kB SEAP reporter activity,RAW-Dual [2]; [10],0.523
O=C(C=Cn1cnc(-c2cc(C(F)(F)F)cc(C(F)(F)F)c2)n1)NNc1cnccn1 (library stock concentration (final ~1000-fold dilution): 10 mM),NF-kB SEAP reporter activity,RAW-Dual [3]; agonist: LPS (TLR4) 0.1 ug/mL,0.255
same,NF-kB SEAP reporter activity,RAW-Dual [3]; [4],0.841
same,NF-kB SEAP reporter activity,RAW-Dual [3]; [5],0.42
same,NF-kB SEAP reporter activity,RAW-Dual [3]; [6],0.428
Cc1ccc(NC(=O)c2ccc(CN3CCC(N(C)C)C3)c(C(F)(F)F)c2)cc1Nc1nccc(-c2cncnc2)n1 (stereo not drawn),NF-kB SEAP reporter activity,RAW-Dual [2]; [7],2.42
same,NF-kB SEAP reporter activity,RAW-Dual [2]; [8],1.36
Cc1ccc(NC(=O)c2ccc(CN3CCC(N(C)C)C3)c(C(F)(F)F)c2)cc1Nc1nccc(-c2cncnc2)n1 (stereo not drawn) (library stock concentration (final ~1000-fold dilution): 10 mM),NF-kB SEAP reporter activity,RAW-Dual [1]; agonist: LPS (TLR4) 0.1 ug/mL,0.247
same,NF-kB SEAP reporter activity,RAW-Dual [1]; [4],0.833
same,NF-kB SEAP reporter activity,RAW-Dual [1]; [5],1.4
same,NF-kB SEAP reporter activity,RAW-Dual [1]; [6],1.16
Cc1nc(NC(=O)N2CCCC2C(N)=O)sc1-c1ccnc(C(C)(C)C(F)(F)F)c1 (stereo not drawn),NF-kB SEAP reporter activity,RAW-Dual [2]; [9],1.35
same,NF-kB SEAP reporter activity,RAW-Dual [2]; [10],1.13
Cc1nc(NC(=O)N2CCCC2C(N)=O)sc1-c1ccnc(C(C)(C)C(F)(F)F)c1 (stereo not drawn) (library stock concentration (final ~1000-fold dilution): 10 mM),NF-kB SEAP reporter activity,RAW-Dual [3]; agonist: LPS (TLR4) 0.1 ug/mL,1.65
same,NF-kB SEAP reporter activity,RAW-Dual [3]; [4],1.78
same,NF-kB SEAP reporter activity,RAW-Dual [3]; [5],1.43
same,NF-kB SEAP reporter activity,RAW-Dual [3]; [6],1.09
C=CC(=O)Nc1cccc(C)c1Nc1ncc2cc(-c3c(Cl)c(OC)cc(OC)c3Cl)ccc2n1,NF-kB SEAP reporter activity,"RAW-Dual [2]; library stock concentration (final ~1000-fold dilution): 2 mM, cytotoxicity flag (confluency mask): not cytotoxic, agonist: Imiquimod (TLR7) […]",1.08
same,NF-kB SEAP reporter activity,"RAW-Dual [2]; library stock concentration (final ~1000-fold dilution): 2 mM, cytotoxicity flag (confluency mask): not cytotoxic, agonist: MPLA (TLR4) […]",1.2
C=CC(=O)N1CCN(CCCn2c(=O)c(-c3c(Cl)c(OC)cc(OC)c3Cl)cc3cnc(NC)nc32)CC1,NF-kB SEAP reporter activity,RAW-Dual [2]; [9],0.952
same,NF-kB SEAP reporter activity,RAW-Dual [2]; [10],1.23
C=CC(=O)Nc1cccc(C)c1Nc1ncc2cc(-c3c(Cl)c(OC)cc(OC)c3Cl)ccc2n1 (library stock concentration (final ~1000-fold dilution): 2 mM),NF-kB SEAP reporter activity,RAW-Dual [3]; agonist: LPS (TLR4) 0.1 ug/mL,1.04
same,NF-kB SEAP reporter activity,RAW-Dual [3]; [4],1.08
same,NF-kB SEAP reporter activity,RAW-Dual [3]; [5],0.531
same,NF-kB SEAP reporter activity,RAW-Dual [3]; [6],0.89
C=CC(=O)N1CCN(CCCn2c(=O)c(-c3c(Cl)c(OC)cc(OC)c3Cl)cc3cnc(NC)nc32)CC1 (library stock concentration (final ~1000-fold dilution): 10 mM),NF-kB SEAP reporter activity,RAW-Dual [3]; agonist: LPS (TLR4) 0.1 ug/mL,3.2
same,NF-kB SEAP reporter activity,RAW-Dual [3]; [4],1.05
same,NF-kB SEAP reporter activity,RAW-Dual [3]; [5],0.933
same,NF-kB SEAP reporter activity,RAW-Dual [3]; [6],1.15
C=CC(=O)NC1CCOCC1Nc1ncc2cc(-c3c(Cl)c(OC)cc(OC)c3Cl)ccc2n1 (stereo not drawn) (library stock concentration (final ~1000-fold dilution): 10 mM),NF-kB SEAP reporter activity,RAW-Dual [3]; agonist: LPS (TLR4) 0.1 ug/mL,0.691
same,NF-kB SEAP reporter activity,RAW-Dual [3]; [4],0.827
same,NF-kB SEAP reporter activity,RAW-Dual [3]; [5],0.34
same,NF-kB SEAP reporter activity,RAW-Dual [3]; [6],0.478
C=CC(=O)NC1CCOCC1Nc1ncc2cc(-c3c(Cl)c(OC)cc(OC)c3Cl)ccc2n1 (stereo not drawn),NF-kB SEAP reporter activity,RAW-Dual [2]; [9],0.68
same,NF-kB SEAP reporter activity,RAW-Dual [2]; [10],0.869
